Hits are enriched below; roughly 2% of the tested compounds scored in any of these assays.
ADAM10 inh – inhibits human ADAM10. O14672. recombinant ADAM10, EDANS/DABCYL FRET peptide cleavage, 3 h. inhibition, % at 7 µM. 0.62% of 370,000 active. AID 720582;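 active = inhibition above a per-campaign cutoff equal to the mean of compounds falling between control-based bounds plus 3 SD, cut at about 20% in these data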;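 also: 0% = DMSO wells while the 100% control is not disclosed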
Target sequence (O14672 214-748 limits assumed): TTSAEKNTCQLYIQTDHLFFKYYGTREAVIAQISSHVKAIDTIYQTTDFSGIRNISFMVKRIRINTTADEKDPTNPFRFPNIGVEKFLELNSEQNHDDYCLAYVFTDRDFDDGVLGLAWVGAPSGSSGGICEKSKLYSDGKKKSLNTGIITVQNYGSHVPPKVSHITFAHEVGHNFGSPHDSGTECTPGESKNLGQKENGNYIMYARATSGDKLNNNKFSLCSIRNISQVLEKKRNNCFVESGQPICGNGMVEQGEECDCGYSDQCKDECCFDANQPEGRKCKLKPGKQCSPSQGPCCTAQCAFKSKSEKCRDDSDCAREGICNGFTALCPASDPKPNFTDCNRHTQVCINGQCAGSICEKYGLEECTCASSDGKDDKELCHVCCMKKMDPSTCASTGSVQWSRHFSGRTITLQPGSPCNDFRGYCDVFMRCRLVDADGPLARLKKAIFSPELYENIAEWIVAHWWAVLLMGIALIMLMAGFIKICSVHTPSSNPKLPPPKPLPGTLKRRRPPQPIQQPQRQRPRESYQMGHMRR
GC-A act – GC-A (human) enzyme activation. 0.14% of 370,000 active. activation, % at 10 µM. P16066. HEK293 GC-A cells, cGMP TR-FRET, EC30 ANP; 0% at EC30 ANP, 100% saturating ANP; in the data active = activation above about 40%
ADAM17 inh – ADAM17 inhibition, QFRET primary screen; inhibition, % at 6.95 µM; recombinant ADAM17, EDANS/DABCYL FRET peptide cleavage; P78536; 0.83% of 370,000 active; AID 720648;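 active = inhibition above the mean of compounds lying between control limits plus 3 SD, set per campaign, cut at about 8.5% in these data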;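 also: 0% = DMSO-only wells as the low control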
GC-B act – GC-B (human) receptor activation; P20594; HEK293-GC-B cells, CNP EC30, cGMP TR-FRET; 0% at EC30 CNP, 100% saturating CNP; activation, % at 10 µM; 0.11% of 370,000 active; AID 1920062;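 active = activation at 10 µM reaching about 35% in either raw or pattern-adjusted values, limit read from the data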
FAS-TE inh – inhibitors of human fatty acid synthase thioesterase domain; P49327; inhibition, % at 15 µM; AID 602261; 0.67% of 360,000 active; recombinant FAS-TE, OMFH fluorogenic substrate, fluorescence endpoint;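 active = compounds whose normalised, plate-corrected inhibition of enzyme fluorescence in the single-dose primary screen is 50% or more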;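 also: 0% = DMSO with enzyme and 100% = substrate without enzyme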
ADAM10 confirm – confirmation of inhibitors of human ADAM10; shares compounds with ADAM10 inh; ADAM10 QFRET peptide cleavage, EDANS fluorescence; inhibition, % at 6.95 µM; 1% of 2,100 active; AID 743208;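 active = inhibition above about 20% chosen separately for each screening run, limit read from the data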;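 also: 0% = DMSO wells and 100% = marimastat wells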
ADAM17 counter – inhibits human ADAM17 in ADAM10 exosite counter-screen; shares compounds with ADAM10 inh; ADAM17 QFRET peptide cleavage, EDANS fluorescence; inhibition, % at 6.95 µM; 0.5% of 2,100 active; AID 743214;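 active = mean triplicate inhibition above the solvent-only control wells' mean plus 3 SD, cut at about 12% in these data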;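 also: 0% = DMSO wells and 100% = marimastat wells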
Numbers without * were called inactive; / = no result given.

SMILES	ADAM10 inh	GC-A act	ADAM17 inh	GC-B act	FAS-TE inh	ADAM10 confirm	ADAM17 counter
CC(C)(C)c1ccc(S(=O)(=O)N2CCCC2C(=O)N2CCc3ccccc3C2)cc1 (centres undefined)	4	0	5	2	/	/	/
Cc1ccc2c(c1)N(CCCC(=O)NCc1ccc(F)cc1)C(=O)CO2	-9	0	-3	-8	/	/	/
CCOC(=O)c1cc2c(=O)n3ccccc3nc2n(C)c1=NC(=O)c1c(-c2c(F)cccc2Cl)noc1C	-273	-25	-97	-16	13	/	/
COc1cc(C(Nc2ccccn2)c2ccc3ccc(C)nc3c2O)cc(OC)c1O (centres undefined)	/	/	/	/	-4	/	/
CSc1ccc(Cn2c(C)c(C(=O)NCc3ccc4c(c3)OCCO4)sc2=O)cc1	20*	-1	6	-2	18	5	1
COc1ccc(NC(=O)CN(C)C(=O)c2cn(-c3ccccc3)nc2-c2ccc(OC)cc2)cc1	26*	6	7	9	8	0	1
O=C1NC(Cc2ccccc2)c2nc3ccccc3c(=O)n2-c2ccc(Cl)cc21 (centres undefined)	4	-6	-2	1	/	/	/
CC1(C(=O)N2CCC(CC3CC(c4cccc(Br)c4)=NO3)(C(=O)NCC3CCCCC3)CC2)CC1 (centres undefined)	25*	0	4	-4	31	0	3
CCN1Cc2nnn(CC3CCCCC3)c2-c2ccccc2S1(=O)=O	6	-7	-2	-5	/	/	/
COc1ccc(C2(c3ccc(OC)cc3)NC(=O)N(CC(=O)Nc3ccc(OC(F)F)cc3)C2=O)cc1	31*	-4	6	4	26	9	2
O=C(COc1ncnc2cc([N+](=O)[O-])ccc12)NCCc1ccc(Cl)cc1	-10	2	-5	4	29	/	/
CSc1ccc(S(=O)(=O)Nc2ccc3c4c(cccc24)CC3)cc1	20*	2	7	-3	20	10	3
CCOc1cc(C)c(-c2onc(C(F)(F)F)c2-c2csc(C)n2)c(O)c1	22*	4	6	-3	15	3	1
O=C1C2C3CCCC3=C3CCCC3C2C(=O)N1c1cccc(Cl)c1 (centres undefined)	2	-1	-3	-1	9	/	/
Cc1c(C2(O)CCCCC2)[nH]c2ccc(C(F)(F)F)cc12	20*	2	8	3	20	6	2
Cc1ccc(SCCNC(=O)c2ccc(C)c(S(=O)(=O)Nc3ccccc3C)c2)cc1	21*	0	6	-3	24	8	3
CN(C(=O)c1ccccc1OCC(=O)Nc1ccc(Br)cc1)c1ccccc1	7	-21	3	-16	/	/	/
Cc1ccccc1NC(=O)c1nc[nH]c1C(=O)NCc1ccccc1	17	2	0	-3	13	/	/
NS(=O)(=O)c1ccc(CCNc2nn3c(-c4cccc(OC(F)(F)F)c4)cnc3s2)cc1	21*	-8	6	-3	20	5	1
C[C@@H]1CN([C@H](C)CO)C(=O)c2cc(NC(=O)Nc3ccc(C(F)(F)F)cc3)ccc2O[C@H]1CN(C)C(=O)Nc1ccc(F)cc1	35*	2	8	-2	18	8	2
C=CCC[C@@H](Cc1ccc(F)cc1)C(=O)OC[C@H]1CCCN1C(=O)[C@@H](CC=C)CC(=O)N[C@H](CO)Cc1ccccc1	21*	-3	4	-1	25	1	1
COc1ccc(OC)c(-c2cc(C3CCN(c4ncccc4[N+](=O)[O-])CC3)[nH]n2)c1	24*	-2	8	-4	27	3	1
Cc1ccc(C)c(OCCC(=O)OCC(=O)Nc2ccc(C)c(S(=O)(=O)N3CCCCC3)c2)c1	27*	2	-11	2	16	9	3
Cn1cc(C(=O)c2ccc(Cl)cc2Cl)cc1C(=O)N/N=C(\N)COc1ccc(Cl)cc1Cl	30*	-1	20*	-2	48	12	4
CC(=O)c1cccc(N=C2NC(=O)CS2)c1	-4	3	-3	1	-4	/	/
SMILES	ADAM10 inh	GC-A act	ADAM17 inh	GC-B act	FAS-TE inh	ADAM10 confirm	ADAM17 counter
COc1cc(C(O)c2nc(-c3cccc(C(F)(F)F)c3)cs2)ccc1F (centres undefined)	21*	0	8	-1	27	5	1
Cc1ccc(NC(=O)OC2CC3CC2[C@H]2CCCCN2C3)cc1C (some centres undefined)	-1	-1	-1	3	/	/	/
O=[N+]([O-])c1cc(CN2CCN(c3ccccc3)CC2)c(O)c2ncccc12	20*	-3	6	-3	10	6	1
O=C(NCC1COc2ccccc2O1)c1ccc(NC(=O)C(Cl)Cl)cc1 (centres undefined)	2	-3	1	-8	/	/	/
Cc1ccc(S(=O)(=O)N(CC(=O)N/N=C/c2ccco2)c2cc(Cl)cc(Cl)c2)cc1	3	-11	-2	1	40	/	/
CCO[C@H]1OC(C(=O)Nc2ccccc2)=C[C@@H](c2ccc(Br)cc2)[C@@H]1CCCO	24*	-2	9	-7	20	7	2
Cc1ccc(C(=O)C2CCN(CC(=O)NCc3cccs3)CC2)cc1	-4	1	-1	-4	/	/	/
COc1cccc(-c2ccc(CC[C@H]3O[C@H]4CC[C@@H](CO)O[C@H]4C[C@H]3NS(C)(=O)=O)cc2)c1	12	-2	3	-16	/	/	/
C#CCNC(=O)C[C@H]1C[C@@]2(C(=O)OC)C(=C[C@H](C(C)C)O[C@@H]2C2CC2)N(Cc2ccc3c(c2)OCO3)C1=O	4	-8	-1	-14	/	/	/
COc1ccc(-c2nn(-c3ccccc3)cc2C(=O)Nc2cccc(S(=O)(=O)NC3=NCCC3)c2)cc1	24*	3	2	-1	31	7	1
O[C@H](COc1cccc(Br)c1)CN1CCC(C(O)(c2ccccc2)c2ccccc2)CC1	11	-17	6	-15	/	/	/
CCc1nc(NCc2ccc3c(c2)OCO3)c2oc3ccccc3c2n1	28*	23	8	15	23	6	2
COc1ccc(C2=Nc3ccccc3NC(=O)C2N(C(=O)c2cnc(C)cn2)c2ccc(N3CCOCC3)cc2)cc1 (centres undefined)	-4	2	-2	-3	-14	/	/
CC(C)Oc1cccc(-c2n[nH]c(=S)n2N=Cc2ccc(OCc3ccccc3)cc2)c1	-4	1	1	-8	/	/	/
O=C(CSc1nc2ccccc2nc1N1CCCCC1)N1CCN(C(c2ccccc2)c2ccc(Cl)cc2)CC1 (centres undefined)	-5	-10	-2	-4	/	/	/
O=C(Cc1ccccc1)Nc1nnc(-c2cccc([N+](=O)[O-])c2)s1	-2	-3	-2	-1	-2	/	/
CCNC(=O)NC(=O)C(C)OC(=O)c1ccc(-n2nc(SC)sc2=S)cc1 (centres undefined)	22*	-4	3	5	16	1	0

Source: PubChem
